Laboratory results from PubChem BioAssay (NCI).
Several values for one entry are separate records, joined by “and”; a condition that tells them apart may be missing. Equal values may be shown once. Compounds without any hit were thinned out: in the full panel of roughly 79,000, 15% have a hit. Rule as the data show it: active = growth inhibition above about 70%; inactive = the rest.

Tests used:
[1] = NCI Yeast Anticancer Drug Screen. Data for the rad50 strain (AID 155);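 also: 0% = growth of vehicle-only cultures of the same strain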; details: S. cerevisiae rad50 strain growth inhibition; at 50.0 µM; hits give high values
Summary of the method: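 DNA repair mutant yeast, compound exposure, growth read-out; inhibition is taken relative to vehicle.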

[2] = NCI Yeast Anticancer Drug Screen. Data for the mec2-1 strain (AID 157); details: S. cerevisiae mec2-1 strain, at 50.0 µM, hits give high values
Summary of the method: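 mec2-1 yeast strain, carrying an alteration in DNA damage repair or cell cycle control, was exposed to compounds; growth inhibition was measured relative to vehicle-treated controls.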

[3] = NCI Yeast Anticancer Drug Screen. Data for the sgs1 mgt1 strain (AID 161);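 also: 0% = growth of cultures given vehicle only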; details: S. cerevisiae sgs1 mgt1 strain, at 50.0 µM, hits give high values
Summary of the method: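 Percent growth inhibition was derived by comparing compound-exposed mutant yeast with vehicle-exposed cultures. The strain carries alterations in DNA damage repair.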

[4] = NCI Yeast Anticancer Drug Screen. Data for the cln2 rad14 strain (AID 165);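 also: 0% = growth equal to vehicle treated cultures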; details: S. cerevisiae cln2 rad14 strain, at 50.0 µM, hits give high values
Summary of the method: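 Yeast carrying cln2 and rad14 alterations (cell cycle control and DNA damage repair) were exposed to compounds. Growth inhibition was measured against vehicle-treated controls.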

[5] = NCI Yeast Anticancer Drug Screen. Data for the bub3 strain (AID 167); details: S. cerevisiae bub3 mutant strain, at 50.0 µM, hits give high values
Summary of the method: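 In this screen, a yeast mutant lacking normal mitotic checkpoint function is challenged with compound. Relative growth versus vehicle gives the inhibition value.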

[6] = NCI Yeast Anticancer Drug Screen. Data for the mlh1 rad18 strain (AID 175); details: S. cerevisiae mlh1 rad18 strain growth inhibition; at 50.0 µM; hits give high values
Summary of the method: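 Growth inhibition of the yeast strain was measured after compound exposure and expressed relative to vehicle-treated controls. The strain carries defined defects in DNA damage repair.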

Measured: growth inhibition

CC(=O)O.CC(=O)O.CC(=O)O.CC(=O)O.CC(=O)O.CC(=O)O.O.[Ti].[Ti]
inactive: [1] -6.65% | [2] -23.8% | [3] -23.6% | [4] -4.2% | [5] -10.1% | [6] -34%

COc1cc(C(=O)OC(C)CC2(c3ccccc3)C(=O)NC(=O)NC2=O)cc(OC)c1OC (centres undefined)
inactive: [1] 2.75% | [2] -3.4% | [3] 24.1% | [4] 1.75% | [5] 3.05% | [6] -6.8%

CCCCCCCCCCC[CH2][Hg][CH2]CCCCCCCCCCC
inactive: [1] 9.8% | [2] -1.05% | [3] 4% | [4] -4.65% | [5] 4.55% | [6] -4.3%

O=C(NC(=S)N1CC1)c1ccccc1
inactive: [1] -13.9% | [2] -43.4% | [3] -7% | [4] -7.8% | [5] -26.4% | [6] -36.3%

O=C(O)c1ccccc1N=Nc1ccc(N(CCCl)CCCl)cc1
inactive: [1] 21.6% and 13.4% | [2] 14.2% and -11.7% | [3] 3.7% and -2.9% | [4] 10.8% and 20.6% | [5] 16.7% and -4.5% | [6] 31.1% and 8.15%

[CH3][Sn]([CH3])([CH3])[O][N+](=O)[O-]
inactive: [1] 25.6% | [2] 2.65% | [3] 44.6% | [4] 2.55% | [5] 48.7% | [6] 18.9%

c1ccc(N2CCNCC2)nc1
inactive: [1] -6.4% | [2] -4.3% | [3] 9.2% | [4] 6.9% | [5] 8.25% | [6] 0.15%

COc1ccc(/C=C\[N+](=O)[O-])cc1OCc1ccccc1
inactive: [1] 7.2% | [2] 8.35% | [3] 22.6% | [4] -13.6% | [5] 7.2% | [6] 8.05%

CNP1(NC)=NP(N(C)C)(N(C)C)=NP(N(C)C)(N(C)C)=N1
inactive: [1] -15.9% | [2] 0.45% | [3] -3% | [4] -19.4% | [5] 11.6% | [6] 13.2%

CC(C)=CC1C(C(=O)OCCOc2ccccc2)C1(C)C (centres undefined)
inactive: [1] -0.75% | [2] -6.5% | [3] 10.2% | [4] -26.6% | [5] -13.6% | [6] -2.05%

O=C(O)[C@@H](Cl)[C@@H](Cl)C(=O)O
inactive: [1] 30.7% | [2] -11.4% | [3] 22.9% | [4] 6.7% | [5] 9.55% | [6] 17.9%

CC(=O)OC1CCC2(C)C3CCC4(C)C(c5ccc(=O)oc5)CC5OC54C3CCC2(O)C1 (centres undefined)
inactive: [1] 40% | [2] 2.75% | [3] 19.6% | [4] -1.8% | [5] -2.2% | [6] 2.3%

O=P(CCl)(Oc1ccc(Cl)cc1)Oc1ccc(Cl)cc1
inactive: [1] 20.6% | [2] 16.1% | [3] 6% | [4] -19.4% | [5] 7.5% | [6] -10.2%

COP(=O)(NC(=O)OC(C)C)OC
inactive: [1] -37.1% | [2] -21.2% | [3] -9.8% | [4] 5.2% | [5] -15.4% | [6] -7.95%

CCC1=C(CC2NCCc3cc(OC)c(OC)cc32)CC2c3ccccc3CCN2C1 (centres undefined)
inactive: [1] -16.8% | [2] -26.5% | [3] -42.7% | [4] -9.75% | [5] -22.8% | [6] -16.3%

CC(C)c1ccc(-n2c(=S)[nH]c3ccccc3c2=O)cc1
inactive: [1] -16.3% | [2] -7% | [3] -13.8% | [4] -25% | [5] -5.7% | [6] 13.8%

COP(=O)(NC12CC3CC(CC(C3)C1)C2)OC
inactive: [1] -4.75% | [2] 5.45% | [3] -13.4% | [4] 15.7% | [5] -1.1% | [6] -16.7%

C1CC[N-]CC1.CC(=N\O)/C(C)=N/O.CC(=N\O)/C(C)=N/O.C[C-]=O.[Co+2]
inactive: [1] -3.6% | [2] 18.4% | [3] 10.3% | [4] 23.6% | [5] 19% | [6] 14.4%

CC1CC2C(CCC3(C)C2CC2(CC2)C3(C)O)C2(C)CCC(O)CC12O (centres undefined)
inactive: [1] 12.6% | [2] 8.55% | [3] 19.9% | [4] -50% | [5] -7.35% | [6] 1.9%

CC(=O)N1CCCN(C)/C1=N/[N+](=O)[O-]
inactive: [1] -20.1% | [2] -14.8% | [3] -6.7% | [4] -10.9% | [5] -15.4% | [6] -13.9%

CC1CCC2N(C1)CC1C3(O)CC45OC6(O)C(O)CCC4(C)C6CCC5C3(O)CC(O)C1(O)C2(C)O (centres undefined)
inactive: [1] -19.9% and -2.1% | [2] -17.9% and -31.1% | [3] -2.9% and -17.4% | [4] -21.6% and 9.15% | [5] -31.2% and -0.4% | [6] 6.5% and -15.3%

COc1ccc(C(C)N)cc1 (centres undefined)
inactive: [1] -47.4% | [2] -5.3% | [3] -10.4% | [4] -11.2% | [5] -4.3% | [6] -2.9%

CC(C)C(CC[C@@H](C)C1CC[C@@]2(C)C3=C(CC[C@]12C)[C@@]1(C)CC[C@H](O)C(C)(C)[C@@H]1CC3)S[As](C)C (some centres undefined)
inactive: [1] 40.4% | [2] -0.5% | [3] 26.7% | [4] 31.6% | [5] -4.35% | [6] 32.8%

COC(=O)C1=C(C)N2[C@H](C(=O)O)CO[C@@]2(C)[C@H](C(=O)OC)[C@H]1c1cccc([N+](=O)[O-])c1
inactive: [1] 26.6% | [2] -8.35% | [3] 21.4% | [4] 4.25% | [5] 25.6% | [6] 22.7%

N[C@H]1C2C3CC4C5CC(C42)C1(c1ccccc1)C53 (some centres undefined)
inactive: [1] -20.4% | [2] -5.25% | [3] -0.05% | [4] -5.2% | [5] -12% | [6] -6%

ClCc1ccco1
inactive: [1] 0.35% | [2] 2.4% | [3] 10.6% | [4] -11.4% | [5] 23.6% | [6] 36.2%

CCCC(C)OP(=O)(OCC)OCC (centres undefined)
inactive: [1] 2.2% | [2] -2.7% | [3] -5.35% | [4] -48.4% | [5] 14.4% | [6] -3.5%

COc1ccc(-c2nc(-c3ccc(N=Cc4ccc(N(CCCl)CCCl)cc4)cc3)cs2)cc1
inactive: [1] 58% | [2] 11.4% | [3] 57% | [4] 27.1% | [5] 11.5% | [6] 42.6%

CCC/C=C/C=C/C(=O)OC1/C(=C/C(=O)OC)CC2CC(C(C)O)OC(=O)CC(O)CC3CC(OC(C)=O)C(C)(C)C(O)(CC4C/C(=C/C(=O)OC)CC(/C=C/C(C)(C)C1(O)O2)O4)O3 (centres undefined)
inactive: [1] 15.7% | [2] -5.2% | [3] -7.85% | [4] 21.3% | [5] 6.15% | [6] 23.1%

O=C(Cc1cccc([N+](=O)[O-])c1)Nc1cccc(S(=O)(=O)F)c1
inactive: [1] 5.8% | [2] -19.6% | [3] -20.3% | [4] -2.9% | [5] 16.6% | [6] 23.9%

CC(C)NC(C)C(C)c1ccccc1 (centres undefined)
inactive: [1] 5.95% | [2] -3.15% | [3] 0.1% | [4] -11.9% | [5] -10.2% | [6] 11%

O=C([O-])CN(CCN(CC(=O)[O-])CC(=O)O)CC(=O)O.[Fe+5].[Na+]
inactive: [1] -12.6% | [2] -13.3% | [3] 0.35% | [4] -35.8% | [5] -2.85% | [6] -8.4%

CC(C)CCC(=O)c1ccoc1
inactive: [1] -2.45% | [2] -9.95% | [3] -1.55% | [4] 3.65% | [5] 5.45% | [6] -28.6%

CN(C)CCC(C)(C#N)c1ccccc1 (centres undefined)
inactive: [1] 8.9% | [2] 5.7% | [3] -4.8% | [4] -7.05% | [5] 13.9% | [6] 21.1%

C[P+](C)(C)C
inactive: [1] 15.6% and -6.8% | [2] -17.2% and 7.3% | [3] -6.6% and 1.45% | [4] 1.4% and -5.8% | [5] 12% and -17.4% | [6] -26.9% and -6.85%

CCOP(=O)(OCC)/C(C#N)=C/c1ccc(C#N)cc1
inactive: [1] 30.6% | [2] 15.8% | [3] 10.8% | [4] 12.3% | [5] 14.7% | [6] 55.2%

CC12CC3CC(C1)CC(N=[N+]=[N-])(C3)C2
inactive: [1] -16.4% | [2] -1.3% | [3] -2.65% | [4] 1.3% | [5] -0.95% | [6] -2.6%

C/C=C1/CN2CCC34c5ccccc5N(C)C23C2CC1C4(C(=O)OC)C(O)O2 (centres undefined)
inactive: [1] -31% | [2] -31.8% | [3] -24.7% | [4] -4.2% | [5] -8.4% | [6] -58.9%

Cc1cccc(N=Nc2ccc(N(C)C)cc2)c1
inactive: [1] -8.45% | [2] -36.6% | [3] 2.4% | [4] -29.6% | [5] -8.6% | [6] -13.3%
